# POLI inh = DNA polymerase iota (human) inhibition. Potency, µM (top dose mostly 115 µM), inactives show top-dose activity, negative = inhibition, usual class: inhibitors. Pol iota fluorescent replication assay, 10 min. Q9UNA4. actives 1% (n = 390,000)
#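 Fluorescent replication assay read twice, at 0 min and 10 min after adding 50 nM (final) substrate. Enzyme (10 nM) and compounds were first incubated 15 min at room temperature; enzyme-free buffer wells were negative controls.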
# WRN inhibitor = WRN helicase (human) inhibition | Q14191 | WRN helicase unwinding, fluorescent forked duplex, kinetic | Potency, µM (top dose mostly 114 µM), inactives show at the highest dose activity change, negative = inhibition, hits mostly inhibitors | actives 0.46% (n = 360,000) | AID 651768; note: % is set by controls: 0 for no effect and ±100 for the full control effect; nearly all actives have a fitted effect of over 55% in size
#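 Enzyme (20 nM final) and test compound sit together 15 min at room temperature before substrate addition. Substrate is a single-forked duplex oligonucleotide (100 nM) labelled with fluorophore and quencher, with 2 mM ATP; helicase unwinding raises red fluorescence, read kinetically.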
# Pol beta inh = DNA polymerase beta (human) inhibition; P06746; Pol beta primer extension/strand displacement, fluorescence kinetic; Potency, µM (titrated, usually from 114 µM), inactives show at the highest dose activity change, negative = inhibition, usual class: inhibitors; actives 1.3% (n = 340,000); AID 485314; note: % is set by controls: 0 for no effect and ±100 for the full control effect
#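 Kinetic readout of DNA synthesis with strand displacement by Pol beta. Compound and 10 nM enzyme sit 15 min at room temperature; 50 nM substrate starts the reaction, read immediately and at 10 min.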
# Pol kappa inh = DNA polymerase kappa (human) inhibition; Q9UBT6; purified Pol kappa, fluorescent DNA synthesis assay, 10 min; Potency, µM (doses to about 107 µM), inactives show at the top dose activity, negative = inhibition, hits mostly inhibitors; actives 0.53% (n = 400,000); AID 588579; note: % is set by controls: 0 for no effect and ±100 for the full control effect
#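 Pol kappa 10 nM + cpd, 15 min RT; start w/ substrate 50 nM final; fluorescence kinetic read, 0 and 10 min. Neg ctrl: buffer, no enzyme.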
# POLH inh = blocks human DNA polymerase eta activity; Q9Y253; recombinant Pol eta, fluorescent DNA replication assay; Potency, µM (doses to about 114 µM), for inactives: top-dose activity change, negative = inhibition, hits mostly inhibitors; actives 1.2% (n = 390,000); AID 588591; note: % is set by controls: 0 for no effect and ±100 for the full control effect
#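 Pol eta at 10 nM preincubated with compounds 15 min at room temperature; reaction started with fluorescent substrate (50 nM final) and read kinetically at 0 and 10 min.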
# FEN1 inh = inhibitors of human flap endonuclease 1 | AID 588795 | Potency, µM (series often up to 114 µM), without a hit: at the top dose activity change, negative = inhibition, hits mostly inhibitors | actives 0.35% (n = 390,000) | Recombinant FEN1 flap cleavage, fluorescence, 15 min | P39748; note: % is set by controls: 0 for no effect and ±100 for the full control effect; nearly all actives have a fitted effect of over 65% in size
#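 Potency values derive from four-parameter Hill fits of normalized qHTS data. The reaction used 10 nM FEN1 preincubated 15 min at room temperature with compound, then 50 nM DNA substrate, read at 0 and 15 min.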
# Active calls of the source: *; ? = inconclusive; . = no result given; ! = not active in a repeat; [ ] = another dose, or the depositor's remark. The list is not random: actives were taken first. Their share in the collection is about 2.4%. Calls come from the whole dose curve; as a rule, active = well fitted curve in the direction sought with a large enough effect; inconclusive = small, poorly fitted or top-dose-only effect, or another doubt; inactive = no such curve, though single readings can be large; an effect the other way counts as inactive or inconclusive. Potency is the fitted concentration of half-maximal effect.
SMILES,POLI inh,WRN inhibitor,Pol beta inh,Pol kappa inh,POLH inh,FEN1 inh
O=C(C[n+]1csc2ccccc21)c1ccc(O)c(O)c1,14µM*,.,.,25µM*,.,50µM*
CCN1CCCC1CNCc1cccc(OC)c1OCc1ccccc1F (configuration not stated),89µM*,-1%[57.1 µM],2%,-2%,-1%,0%
CCOCCCNC(=O)/C(C#N)=C/c1ccc(C(=O)OC)cc1,-12%,-5%,2%,-12%,1%,-11%
CC(C)=CCc1c2c(c3occ(-c4ccc(O)cc4)c(=O)c3c1O)C=CC(C)(C)O2,18%,-7%,?,?,?,-12%
O=C(O)CC1(c2ccccc2)C(=O)c2ccccc2C1=O,23%,-3%,3%,-11%,-16%,0%
Cc1ccc2nc(NC(=O)CSc3nccn3-c3ccc(Cl)cc3)sc2c1,?,.,25µM*,-3%[60.1 µM],-16%,0%
Oc1ccc(-c2nc(-c3ccc(O)c(O)c3)cs2)cc1,?,?,40µM*,?,?,-12%
COc1ccc(N=Cc2cc(Cc3ccccc3Cl)cc([N+](=O)[O-])c2O)cc1OC,?,2%,1%,-16%,28µM*,-26%
Fc1ccc(Br)cc1C1C=C(c2ccc(Br)s2)Nc2ncnn21 (configuration not stated),?,-33%,10µM*,-9%,28µM*,9%
O=c1c(O[C@@H]2O[C@H](CO)[C@@H](O)[C@H](O)[C@H]2O)c(-c2ccc(O)c(O)c2)oc2cc(O)cc(O)c12,.,.,1.8µM*,.,.,.
CCS(=O)(=O)c1ccc2oc(SCC(=O)c3ccco3)nc2c1,?,-23%,0%,-11%,16µM*,-6%
CC(=O)c1cc2ccccc2c2ccccc12,34%,.,.,-11%,.,-15%
CCOc1ccc2nc(NC3=NCN(Cc4ccco4)CN3)nc(C)c2c1,.,.,13%,.,.,.
CCCCC1=CC2=C(c3ccco3)C(=O)C(C)(OC(=O)c3ccc(OC)cc3)C(=O)C2=CN1Cc1ccc(OC)cc1 (configuration not stated),.,.,45µM*,.,.,.
COCCCNC(=O)Cn1c(=O)n(Cc2ccc(C(=O)NCc3ccc(C)cc3)cc2)c(=O)c2ccccc21,89µM*,.,?,-18%,?,?
O=C(NCc1ccco1)C1CC2CCC1C2 (configuration not stated),89µM*,-9%[57.1 µM],-1%,-10%,-18%,-2%
CSCC[C@H](NC(=O)[C@H](CC(C)C)NC(=O)[C@@H]1CCCN1C(=O)[C@H](Cc1ccccc1)NC(=O)[C@H](Cc1ccccc1)NC(=O)[C@@H]1CCC(=O)N1)C(N)=O,.,.,.,13%[60.1 µM],.,.
C#CCOCCOCCOCCNc1nc(N2CCN(C(=O)C(Cc3ccc(O)cc3)n3cc(C(N)CC(C)C)nn3)CC2)nc(N2CCN(C(=O)C(Cc3cc4ccccc4[nH]3)n3cc(C(N)Cc4ccc(O)cc4)nn3)CC2)n1 (configuration not stated),.,.,35µM*,.,.,.
O=C(Nc1ccc2oc(-c3cccnc3)nc2c1)c1ccc2c(c1)OCCO2,?,?,14µM*,?,?,?
CCN(CC)c1ccc(NC(=O)c2c(C)nn(-c3ccc(F)cc3)c2-n2cccc2)c(C)c1,10%,.,17%,4%,-27%,-26%
Cc1cccc(NC(=O)CSCc2nc3c(nnn3Cc3ccc(F)cc3)c(=O)[nH]2)c1C,-25%,-18%,6%,-6%,-23%,-3%
Oc1cc(NCCN2CCOCC2)cc2cccnc12,7.1µM*,.,.,-10%,-9%,-6%
O=C(O)c1cccc(NN=C2c3ccccc3-c3ccccc32)c1,43%,-21%,?,-9%,?,-31%
O=C(CCCN1C(=O)/C(=C/c2ccccc2)SC1=S)Nc1ccccc1O,-6%,-3%,1%,-4%,3%,3%
CC(=O)Nc1ccc(S(=O)(=O)CC(=O)CS(=O)(=O)c2ccc(NC(C)=O)cc2)cc1,.,-7%[11.6 µM],.,.,35µM*,.
SMILES,POLI inh,WRN inhibitor,Pol beta inh,Pol kappa inh,POLH inh,FEN1 inh
CC1=NN2C(=N)/C(=C\c3cc(C)n(-c4cccc(C)c4)c3C)C(=O)N=C2S1,-22%[58.9 µM],-19%,0%,-10%,-18%,-5%
C#CCOCCOCCOCCNc1nc(N2CCN(C(=O)[C@H](CCC(=O)O)n3cc(C(N)Cc4ccc(O)cc4)nn3)CC2)nc(N2CCN(C(=O)[C@H](Cc3cc4ccccc4[nH]3)n3cc(C(N)CC(C)C)nn3)CC2)n1 (some centres not stated),.,.,-6%,.,.,.
COC1=CC(=O)c2nc(Cl)ccc2C1=O,.,-30%[57.1 µM],.,.,.,.
CC1CC(C)CN(C(=O)COC(=O)c2ccc([N+](=O)[O-])o2)C1 (configuration not stated),?,0%,.,-23%,89µM*,-18%
O=C(Nc1ccncc1)c1cnn2c1NC(=C1CC1)C=C2C(F)F,3%,.,.,-25%,.,2%
FC(F)(F)c1nnc2ccc(NCn3nnc4ccccc43)nn12,0%,-10%[57.1 µM],-15%,4%,89µM*,-5%
C/C(=N/NC(=O)c1cc(-c2cccc([N+](=O)[O-])c2)n[nH]1)c1cccc(O)c1,-25%,-1%,21%,3%,-6%,-13%
O=C(O)COc1ccccc1/C=N/Nc1ccc(S(=O)(=O)Nc2ccc(Cl)cc2)cc1[N+](=O)[O-],?,?,?,?,28µM*,?
Cc1scc(C(=O)NCc2ccco2)c1-c1ccccc1,?,-27%[57.1 µM],22µM*,-13%,?,-11%
C(=C\c1ccnc2ccccc12)/c1cccnc1,1%,.,.,3%,.,8%
CCCC[n+]1c(/C=C/c2c(OC)cc(OC)cc2OC)ccc2ccccc21,?,.,.,-17%,.,20µM*
CC[C@H](C)C(C(=O)N1CCN(C(=O)OC(C)(C)C)CC1)n1cc(C(Cc2ccc(O)cc2)NC(=O)OC(C)(C)C)nn1 (some centres not stated),6%,8%,20%,18%,-16%,10%
O=C(O)c1cccc(N2C(=O)c3ccc(Oc4ccc(Cl)cc4)cc3C2=O)c1,56%,-8%,89µM*,-26%,0%,-30%
CNCCN(C)c1nc(-c2cccs2)nc2ccccc12,?,.,.,-12%,.,?
CC1CC=CC2C1C(=O)N(Cc1ccccc1)C2c1ccc(-c2ccoc2)cc1F (configuration not stated),-10%,.,.,-4%,.,2%
O=C(CCCCCN1CCN(c2ccccc2-c2ccccc2)CC1)NC1CCCc2ccccc21 (configuration not stated),.,.,.,-17%[60.1 µM],.,?
CCOC(=O)c1cnc2c(ccc3ccccc32)c1Nc1ccccc1OCC,36%,.,5%,-22%,-18%,2%
NC(=O)c1c(NC(=O)c2cc3ccccc3o2)sc2c1CCC2,?,-13%[57.1 µM],50µM*,-32%,?,0%
COc1ccc(C(=O)C[n+]2cccc3cc(Cl)ccc32)cc1,?,.,.,?,.,-5%
O=C(Cc1cccs1)N=Nc1c(O)[nH]c2ccccc12,-15%,-12%,4%,-15%,-22%,8%
CCOC(=O)CSC1=NC(=O)/C(=C/c2ccc(OC)cc2)S1,11%,50µM*,1%,-3%,-2%,-9%
